# NS1 function inh: qHTS Assay for Inhibitors of Influenza NS1 Protein Function; Potency, µM (top dose mostly 46.1 µM), for the others: at the top dose activity, positive = more growth; 0.4% of 270,000 active; further: potency means the concentration at half of the fitted maximal effect; actives are rising curves; nearly all actives have a fitted effect of over 50% in size
#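 OD600 was taken as the measure of yeast growth restored by compound in an NS1-expressing S. cerevisiae strain. Cells had been washed out of glucose medium and diluted 1:100 into galactose -URA medium, pH 6.0.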
# Pf growth 48h: Primary qHTS for delayed death inhibitors of the malarial parasite plastid, 48 hour incubation | P. falciparum luciferase growth in erythrocytes, 48 h | Potency, µM (doses to about 28.7 µM), without a hit: at the highest dose activity change, negative = inhibition, usual class: inhibitors | 5.9% of 310,000 active | AID 504832, 2011; active means well fitted inhibition curve with a large enough effect; inconclusive means small, poorly fitted or top-dose-only effect, or another doubt; inactive means no such curve, though single readings can be large or run the other way; further: potency means the concentration at half of the fitted maximal effect; on the % scale 0 is the no-effect control and ±100 the full control effect
#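 Luminescence readout; reporter = integrated firefly luciferase in P. falciparum. RBC culture at 2% hematocrit, 0.1% parasitemia final, 37 C/5% CO2; decreased signal taken as growth inhibition.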
# Pf growth 96h: Primary qHTS for delayed death inhibitors of the malarial parasite plastid, 96 hour incubation. P. falciparum luciferase reporter growth, 96 h. Potency, µM (top dose mostly 28.7 µM), for inactives: at the highest dose activity change, negative = inhibition, hits mostly inhibitors. 6.9% of 320,000 active. AID 504834, 2011; active means well fitted inhibition curve with a large enough effect; inconclusive means small, poorly fitted or top-dose-only effect, or another doubt; inactive means no such curve, though single readings can be large or run the other way; further: potency means the concentration at half of the fitted maximal effect; on the % scale 0 is the no-effect control and ±100 the full control effect
#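 Plates of compound plus infected erythrocytes (2% hematocrit, 0.05% parasitemia final) incubate 96 hours, 37 C, 5% CO2. Detection reagent added; reduced luminescence from the parasites' luciferase reporter flags inhibition.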
# Shiga toxin inh: A qHTS for Small Molecule Inhibitors of Shiga Toxin | AID 2315, 2010 | Vero cells, Shiga toxin protein synthesis inhibition reporter | 9.2% of 290,000 active | inhibition, % at 38.7 µM; in the data active means inhibition mostly above about 28%, no sharp cut-off; inactive means mostly below about 43%; further: 0% is about no effect
# SARS PLP yeast: qHTS of Yeast-based Assay for SARS-CoV PLP; S. cerevisiae expressing SARS-CoV PLpro, growth rescue; Potency, µM (doses to about 32.9 µM), for the others: at the highest dose activity, positive = growth rescue, usual class: activators; 0.19% of 330,000 active; AID 485353, 2010; further: potency means the concentration at half of the fitted maximal effect; 0% is about no effect; nearly all actives have a fitted effect of over 55% in size
# Cycloheximide cs: Cycloheximide Counterscreen for Small Molecule Inhibitors of Shiga Toxin; max response, %; 12% of 300,000 active; cell reporter, cycloheximide protein synthesis inhibition counterscreen; in the data active means max response mostly above about 13%, no sharp cut-off; inactive means mostly below about 14%; further: read at 38.3 µM for the half of the compounds with a filed dose; 0% is about no effect
# * marks the source's active call; other numbers are inactive results; ? = inconclusive; . = no result shown; + = active, no number; [ ] = dose if it differs, or a comment. In the library only some 21% were active in any assay of this set; here they are far more common. Unless noted, the call rests on the fitted dose curve.
SMILES,NS1 function inh,Pf growth 48h,Pf growth 96h,Shiga toxin inh,SARS PLP yeast,Cycloheximide cs
COc1cc2nc(CN3CCN(S(=O)(=O)c4ccc(Br)cc4)CC3)[nH]c(=O)c2cc1OC,.,.,.,.,1.3%,.
CS(=O)(=O)N1CCC(Oc2ccccc2C(=O)N2CCC[C@H]2CO)CC1,4.7%,12.7%,-8.5%,40.2,-6.5%,16.6*
N#C/C(=C\c1ccco1)c1nc2ccccc2s1,-14.9%,59.2%,0.0%,110.4*,4.0%,70.4*
CCOC(=O)CCN(c1ccccc1)S(=O)(=O)c1ccc(-c2ccc(=O)[nH]n2)s1,1.7%,-20.5%,?,-12.4,7.0%,-4.7
COc1ccc(OCc2cc(C(=O)N(C)C(C)c3ccon3)no2)c(Cl)c1 (stereo not drawn),-17.5%,44.0%,?,72.5*,12.2%,34.3*
O=C1Nc2ccccc2C12OC1CCCCC1O2 (stereo not drawn),12.4%,11.7µM*,3.7µM*,11.7,2.3%,-0.9
Cc1cc(S(N)(=O)=O)ccc1N=Cc1c(O)n(-c2ccccc2)c(=O)[nH]c1=O,1.1%,4.5%,16.3%,-29.4,2.3%,-1.6
COc1ccc(C(CC(=O)N2CCOCC2)c2c(O)cc(OC)cc2OC)cc1 (stereo not drawn),-5.1%,38.6%,67.8%,2.3,-1.7%,-1.4
COc1ccc(CN(Cc2cccnc2)S(=O)(=O)c2ccc(-n3cnnn3)c(C)c2)cc1OC,-16.9%,?,?,19.0,-0.4%,-2.0
c1cncc(-c2nc3c4ccccc4nc(N4CCC(N5CCCCC5)CC4)n3n2)c1,14.8%,.,.,.,.,.
O=C(Nc1ccccc1)c1ccccc1N=Cc1ccccc1O,0.5%,76.8%,69.8%,+,-24.4%,47.2*
Cc1c(N=Cc2nc3ccccc3n2C)c(=O)n(-c2ccccc2)n1C,-37.9%,-2.0%,63.4%,63.6*,1.6%,49.3*
CCN1C(=O)[C@H]2[C@@H](c3ccc(-c4ccc(OC)cc4)c(OC)c3)N3CCCC[C@@]3(C(=O)OC)[C@H]2C1=O,.,11.7µM*,9.28µM*,.,-2.1%,.
CCOC(=O)c1cnc2c(CC)cccc2c1NCCCN1CCOCC1,-4.8%,?,?,9.8,4.6%,3.4
C[C@@]12C(=O)Nc3ccc(Cl)cc3C(=O)N1[C@H]1c3ccccc3OC[C@@H]1[C@@H]2c1ccccc1,.,13.1µM*,10.4µM*,.,-0.8%,.
CC(C)(C)n1nnnc1C(c1cccs1)N(Cc1ccc(Cl)cc1)CC1CCCO1 (stereo not drawn),-0.8%,13.1µM*,?,16.7,.,10.5
O=C(O)/C=C/c1cn(-c2ccccc2)nc1-c1cccc([N+](=O)[O-])c1,5.1%,-15.9%,-13.3%,-10.4,-0.5%,-1.8
O=C(N1CCOCC1)C1(S(=O)(=O)c2ccccc2)CC=CC1,8.2%,7.1%,23.1%,-1.4,-0.6%,-2.8
COc1ccc(-n2nc(C(=O)NCC(=O)NC(C)C)c3ccccc3c2=O)cc1OC,-1.6%,.,13.5%,2.8,2.1%,-3.1
O=C(O)C(Cc1c[nH]c2ccccc12)NS(=O)(=O)c1cccc2nsnc12 (stereo not drawn),-4.7%,5.2%,12.7%,22.1,-8.6%,2.7
COc1ccc([N+](=O)[O-])cc1NC(=O)CSc1nc(C)cc(C)n1,-8.7%,3.8%,?,-13.2,4.0%,-3.9
CCc1ccccc1NC(=O)c1cc(-c2cccc(O)c2)on1,-8.2%,.,-9.9%,60.7,0.9%,20.1*
Cc1ccnc(NC(=O)c2ccc3c(c2)C(=O)N(CC2CCCO2)C3=O)c1 (stereo not drawn),-4.1%,21.9%,-39.0%[5.75 µM],61.7*,-0.8%,23.7*
O=C(Nc1ccccc1[N+](=O)[O-])c1cc(S(=O)(=O)N2CCOCC2)cs1,-5.4%,-3.5%,?,38.3,-3.7%,19.3*
Cc1ccc(N(NC(=O)C(O)(c2ccccc2)c2ccccc2)C(=O)CCl)cc1,-6.6%,5.22µM*,?,-8.8,-14.7%,-8.6
SMILES,NS1 function inh,Pf growth 48h,Pf growth 96h,Shiga toxin inh,SARS PLP yeast,Cycloheximide cs
Cc1c(NC(=O)Nc2cccc(Cl)c2Cl)c(=O)n(-c2ccccc2)n1C,11.5%,17.4%,-5.5%,-13.5,-2.8%,-4.3
CC(=O)Nc1cccc(OCC(=O)NC(C)c2ccc3ccccc3c2)c1 (stereo not drawn),15.5%,16.3%,-0.1%,-8.4,-0.5%,-1.0
CC(C)NC(=O)COc1ccccc1C#N,.,5.2%,?,-5.9,2.9%,-2.6
Cc1cc2c(NC(=O)Nc3ccc(C(C)(C)C)cc3)cccc2nn1,10.5%,?,11.7µM*,27.7,-0.2%,12.2
COc1ccc(S(=O)(=O)CCc2nnc(NC(=O)c3cccs3)s2)cc1,-6.0%,2.33µM*,32.6%,-8.3,-7.3%,-2.7
C#CCOCCOCCOCCNc1nc(N2CCN(C(=O)[C@H](CCC(=O)O)n3cc([C@@H](N)CC(N)=O)nn3)CC2)nc(N2CCN(C(=O)[C@H](CCC(=O)O)n3cc([C@@H](N)CC(N)=O)nn3)CC2)n1,.,.,.,.,-0.2%,.
Cc1c([N+](=O)[O-])c(C/C=N/O)nn1C,3.6%,-18.5%,-48.6%,12.4,0.5%,1.1
O=C(COc1ccccc1[N+](=O)[O-])NCC1COc2ccccc2O1 (stereo not drawn),.,.,.,.,-6.1%,.
COc1ccc(-c2c(C#N)c(N)nc3sc(C(=O)c4ccccc4)c(N)c23)cc1,7.0%,9.28µM*,-9.8%,9.6,9.2%,-2.5
C=CCOc1ccc(C2NC(=S)NC3=C2CCc2ccccc23)cc1 (stereo not drawn),-0.3%,?,?,19.8,0.2%,25.3*
COCCn1c(CN2CCN(C(c3ccccc3)c3ccccc3)CC2)nc2c1c(=O)n(C)c(=O)n2C,0.4%,2.62µM*,28.2%,-3.8,1.6%,2.2
CC(=O)Oc1ccc(OC(C)=O)c2c1CC(C)=C(C)C2,-40.5%,9.28µM*,13.1µM*,41.2,-3.2%,-0.3
Clc1ccc(-c2cnc3ccccc3n2)cc1,-10.1%,178.2%,-29.1%,67.0*,18.0%,66.9*
Fc1cccc(F)c1-n1c(CN2CCCCC2)csc1=S,.,?,11.7µM*,-16.3,-3.5%,-3.7
CCOC(=O)C1(CC/C(C)=N\NC(N)=O)CC(C)(C)OC1=O (stereo not drawn),-8.9%,5.4%,0.0%,-6.2,-5.6%,0.6
Cc1ccc(S(=O)(=O)/N=C(/c2ccccc2)N2CCOCC2)c(C)c1,-3.5%,-41.4%[1.15 µM],5.86µM*,-4.5,0.4%,-5.9
CCOc1ccc(OCC(=O)Nc2nccs2)cc1,-8.6%,-59.7%,3.5%,-2.0,-3.9%,12.6
O=C(CSc1nc2ccccc2o1)Nc1ccc(N2CCOCC2)c(Cl)c1,-62.7%,136.1%,.,81.3*,-14.4%,53.1*
CC(=O)Nc1cccc(-n2nnc(SCC(=O)N(C)c3ccccc3)n2)c1,0.5%,35.2%,16.4%,-1.2,-0.3%,-2.0
Cn1c(CS/C(N)=N/N=C/c2ccccc2)c(Br)c(=O)n1-c1ccccc1,-23.8%,85.0%,17.0%,22.7,?,0.2
CCOC(=O)C1CCN(S(=O)(=O)c2ccc(OC)c(C(=O)N3CCCCCC3)c2)CC1,-15.8%,-3.6%,-5.1%,-2.4,2.2%,-2.1
Cc1ccsc1/C=N/NC(=O)c1ccc([N+](=O)[O-])cc1,.,-9.1%,2.4%,-3.1,1.1%,24.0*
